The source of these data is paper PMC9911399, “Two distinct binding modes provide the RNA-binding protein RbFox with extraordinary sequence specificity”.

The labels stand for the following.
T1: RBFOX1 RRM (Homo sapiens, UniProt Q9NWB1 109-208)
T1 sequence: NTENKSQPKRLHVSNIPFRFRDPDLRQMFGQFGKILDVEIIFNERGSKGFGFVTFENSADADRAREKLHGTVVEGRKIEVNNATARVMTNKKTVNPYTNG

B1: CUGGACU (DNA:RNA)
RNA: GGGAGACCGGAAUUCAGAUUGUCCCUGGACUUUAAAUCCCGUCGUAGCCACCA
DNA 1: CAATCTGAATTCCGGTCTCCC
DNA 2: TGGTGGCTACGACGGGATT
B2: AUUAGUU (DNA:RNA)
RNA: B1 RNA with C25A, G27U, G28A, A29G, C30U
DNA 1: CAATCTGAATTCCGGTCTCCC
DNA 2: TGGTGGCTACGACGGGATT
B3: UACCGUC (DNA:RNA)
RNA: GGGAGACCGGAAUUCAGAUUGUCCUACCGUCUUAAAUCCCGUCGUAGCCACCA
DNA 1: CAATCTGAATTCCGGTCTCCC
DNA 2: TGGTGGCTACGACGGGATT
B4: ACUAUCA (DNA:RNA)
RNA: B1 RNA with C25A, U26C, G27U, G28A, A29U, U31A
DNA 1: CAATCTGAATTCCGGTCTCCC
DNA 2: TGGTGGCTACGACGGGATT
B5: UGGGUGG (DNA:RNA)
RNA: B1 RNA with C25U, U26G, A29U, C30G, U31G
DNA 1: CAATCTGAATTCCGGTCTCCC
DNA 2: TGGTGGCTACGACGGGATT
B6: GUCGUUC (DNA:RNA)
RNA: B3 RNA with U25G, A26U, C28G, G29U
DNA 1: CAATCTGAATTCCGGTCTCCC
DNA 2: TGGTGGCTACGACGGGATT
B7: UUGGGAA (DNA:RNA)
RNA: B1 RNA with C25U, A29G, C30A, U31A
DNA 1: CAATCTGAATTCCGGTCTCCC
DNA 2: TGGTGGCTACGACGGGATT
B8: UUGCGUG (DNA:RNA)
RNA: B3 RNA with A26U, C27G, C31G
DNA 1: CAATCTGAATTCCGGTCTCCC
DNA 2: TGGTGGCTACGACGGGATT
B9: CGUGUCC (DNA:RNA)
RNA: B1 RNA with U26G, G27U, A29U, U31C
DNA 1: CAATCTGAATTCCGGTCTCCC
DNA 2: TGGTGGCTACGACGGGATT
B10: UUGGGGG (DNA:RNA)
RNA: B1 RNA with C25U, A29G, C30G, U31G
DNA 1: CAATCTGAATTCCGGTCTCCC
DNA 2: TGGTGGCTACGACGGGATT
B11: CCGUGCG (DNA:RNA)
RNA: B1 RNA with U26C, G28U, A29G, U31G
DNA 1: CAATCTGAATTCCGGTCTCCC
DNA 2: TGGTGGCTACGACGGGATT
B12: GUGUGCG (DNA:RNA)
RNA: B1 RNA with C25G, G28U, A29G, U31G
DNA 1: CAATCTGAATTCCGGTCTCCC
DNA 2: TGGTGGCTACGACGGGATT
B13: UUGCGUC (DNA:RNA)
RNA: B3 RNA with A26U, C27G
DNA 1: CAATCTGAATTCCGGTCTCCC
DNA 2: TGGTGGCTACGACGGGATT
B14: GUGCGUG (DNA:RNA)
RNA: B3 RNA with U25G, A26U, C27G, C31G
DNA 1: CAATCTGAATTCCGGTCTCCC
DNA 2: TGGTGGCTACGACGGGATT
B15: UUGUCCC (DNA:RNA)
RNA: B1 RNA with C25U, G28U, A29C, U31C
DNA 1: CAATCTGAATTCCGGTCTCCC
DNA 2: TGGTGGCTACGACGGGATT
B16: UUGGGUG (DNA:RNA)
RNA: B1 RNA with C25U, A29G, C30U, U31G
DNA 1: CAATCTGAATTCCGGTCTCCC
DNA 2: TGGTGGCTACGACGGGATT
B17: UUGUGUG (DNA:RNA)
RNA: B3 RNA with A26U, C27G, C28U, C31G
DNA 1: CAATCTGAATTCCGGTCTCCC
DNA 2: TGGTGGCTACGACGGGATT
B18: CUUGUCC (DNA:RNA)
RNA: B1 RNA with G27U, A29U, U31C
DNA 1: CAATCTGAATTCCGGTCTCCC
DNA 2: TGGTGGCTACGACGGGATT
B19: UCUCAAU (DNA:RNA)
RNA: B1 RNA with C25U, U26C, G27U, G28C, C30A
DNA 1: CAATCTGAATTCCGGTCTCCC
DNA 2: TGGTGGCTACGACGGGATT
B20: CGUCACC (DNA:RNA)
RNA: B1 RNA with U26G, G27U, G28C, U31C
DNA 1: CAATCTGAATTCCGGTCTCCC
DNA 2: TGGTGGCTACGACGGGATT

Substitutions are numbered along the chain they refer to; changes in the protein carry UniProt numbers. In all, about 16,000 sequences were measured (“ka relative to ugcaugu”: median about 0.0091, highest 2% from about 0.032 on). Only a selection was taken, and the highest values are over-represented in it overall.

This test concerns the target T1, RBFOX1 RRM. Kind of test: EMSA; HiTS-Eq, 1 nM pool, 10 min; buffer printed only for the single-RNA assays: 10 mM Tris pH 7.5, 150 mM NaCl, 3.4 mM EDTA, 0.001% NP-40, 30 C. The conditions noted are these: tags: His6 N-terminal (pET28a); label: 5' 32P. The essentials:
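Purified RbFox RRM, wild type or mutant, was incubated for 10 min in 50 µL with 1 nM of a 5′-radiolabelled RNA pool carrying 7 randomized nucleotides, whose flanks were annealed to DNA oligonucleotides, over a series of increasing protein concentrations. Unbound RNA was resolved on 8% native PAGE, cut out, reverse-transcribed, barcoded by PCR and sequenced on an Illumina HiSeq 2500. Relative association constants were derived from changes in read counts for each RNA species versus the control reaction and normalised to the cognate motif.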
For orientation: Mobility shift assays separate free from complexed probe on a gel.
In the case of B1, the binding signal is 0.00842 KA relative to UGCAUGU.

For B2, the binding signal was 0.00711 KA relative to UGCAUGU.

For the molecule B3, the binding signal is 0.0072 KA relative to UGCAUGU.

In the case of B4, the binding signal was 0.00217 KA relative to UGCAUGU.

For the molecule B5, the binding signal was 0.0279 KA relative to UGCAUGU.

Turning to B6, the binding signal was 0.0139 KA relative to UGCAUGU.

Turning to B7, the binding signal is 0.0102 KA relative to UGCAUGU.

In the case of B8, the binding signal was 0.0447 KA relative to UGCAUGU.

With B9, the binding signal is 0.00858 KA relative to UGCAUGU.

Regarding B10, the binding signal was 0.0118 KA relative to UGCAUGU.

For B11, the binding signal was 0.0124 KA relative to UGCAUGU.

In the case of B12, the binding signal was 0.0191 KA relative to UGCAUGU.

Turning to B13, the binding signal was 0.0198 KA relative to UGCAUGU.

For the molecule B14, the binding signal was 0.0481 KA relative to UGCAUGU.

Regarding B15, the binding signal was 0.0102 KA relative to UGCAUGU.

Regarding B16, the binding signal is 0.0408 KA relative to UGCAUGU.

With B17, the binding signal was 0.0403 KA relative to UGCAUGU.

Consider B18, for which the binding signal was 0.0101 KA relative to UGCAUGU.

Regarding B19, the binding signal is 0.0038 KA relative to UGCAUGU.

Consider B20, for which the binding signal is 0.00293 KA relative to UGCAUGU.
